Experimental data as given in PubChem BioAssay (NCATS).
Results filed as inconclusive are left out. The source made the active and inactive calls. Calls come from the whole dose curve; as a rule, active = well fitted inhibition curve with a large enough effect; inconclusive = small, poorly fitted or top-dose-only effect; inactive = flat fitted curve, though single readings scatter. Where a SMILES comes first, the peptide text is derived from it. Bridges are numbered along the chain shown (N, C = ends). [ ]: non-standard residue; d: D form. The star is where a group is joined. X1 = CCC(C)C(N)C1=NC(C(=O)*)CS1; dOrn = NCCC[C@@H](N)C(=O)O

Legend:
[1] = biological target: Glutathione peroxidase 1 (Homo sapiens) (UniProt P07203); assay: Primary qHTS Assay for Inhibitors of Recombinant Selenoprotein Glutathione Peroxidase 1 (GPX1) (AID 1845191); note: nearly all actives have a fitted effect of over 65% in size
Sequence of Glutathione peroxidase 1 (Homo sapiens) (P07203 whole entry, looked up): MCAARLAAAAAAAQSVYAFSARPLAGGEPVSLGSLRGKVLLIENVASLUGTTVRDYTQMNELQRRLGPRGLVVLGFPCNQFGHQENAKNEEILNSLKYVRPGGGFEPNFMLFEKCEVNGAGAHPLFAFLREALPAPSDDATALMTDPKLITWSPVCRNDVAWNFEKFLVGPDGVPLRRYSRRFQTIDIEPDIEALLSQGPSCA
Method in brief: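 10 nM GPX1 + cpd, 30 min RT; start w/ 1 mM GSH, 0.5 mM cumene hydroperoxide, 0.5 mM NADPH, 100 nM GR, 0.01% BSA; buffer 50 mM Tris-HCl pH 7.5, 2 mM EDTA, 150 mM NaCl; Fl 340/450, 0 & 15 min.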

[2] = biological target: Phospholipid hydroperoxide glutathione peroxidase GPX4 (Homo sapiens) (UniProt P36969); assay: Primary qHTS Assay for Inhibitors of Recombinant Selenoprotein Glutathione Peroxidase 4 (GPX4) (AID 1845192); note: nearly all actives have a fitted effect of over 65% in size; for activity change, negative = inhibition: series mostly up to about 50 µM; % is set by controls: 0 for no effect and ±100 for the full control effect
Sequence of Phospholipid hydroperoxide glutathione peroxidase GPX4 (Homo sapiens) (P36969 whole entry, looked up): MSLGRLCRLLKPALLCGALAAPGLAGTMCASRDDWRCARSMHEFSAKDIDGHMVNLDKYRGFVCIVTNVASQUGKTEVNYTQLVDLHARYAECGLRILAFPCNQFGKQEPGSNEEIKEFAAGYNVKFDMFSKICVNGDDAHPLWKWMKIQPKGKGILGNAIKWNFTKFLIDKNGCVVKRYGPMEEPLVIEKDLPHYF
Method in brief: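 NADPH consumption, followed by fluorescence at 340/450 nm between 0 and 15 min, reports GPX4 activity via coupled glutathione reductase (100 nM). Enzyme 200 nM was pre-exposed to compound 30 min; 0.5 mM cumene hydroperoxide and 1 mM GSH served as substrates.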

[3] = biological target: Luciferin 4-monooxygenase (Photinus pyralis) (UniProt P08659); assay: Primary firefly luciferase (FLuc) qHTS assay for identification of artifact compounds. (AID 1845220); note: nearly all actives have a fitted effect of over 60% in size;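 for activity change, negative = inhibition: series mostly up to about 54 µM; plate controls were DMSO vehicle for no effect and no enzyme for full effect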
Method in brief: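 Cell-free, 1536-well qHTS. Buffer pH 7.6 with 0.01% Tween-20 and 0.05% BSA; 10 uM D-luciferin, 10 uM ATP; 10 nM P. pyralis luciferase; luminescence after 5 min.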

CC/C=C/CC1=C(CCCCCCCC(=O)O)CCC1=O
inactive: Potency [1] | Potency [2] | Potency [3]

C[C@]1(OC(=O)/C=C/c2ccccc2)C[C@H](O)[C@]2(O)C=CO[C@@H](O[C@@H]3O[C@H](CO)[C@@H](O)[C@H](O)[C@H]3O)C12 (stereo not given in full)
inactive: Potency [1] | Potency [2] | Potency [3]

C=C(C)C(C)C1OC23CC4(CO2)C(CCC2C5(C)CCC(OC6OCC(O)C(OC7OC(CO)C(O)C(OC8OCC(O)C(O)C8O)C7O)C6OC6OC(CO)C(O)C6O)C(C)(C)C5CCC24C)C3C(C)(O)C1OC(C)=O (stereo not given)
inactive: Potency [1] | Potency [2] | outcome [3] inactive [at 11.6 µM]

C=CCc1ccc(O[C@@H]2O[C@H](CO[C@@H]3O[C@@H](C)[C@H](O)[C@@H](O)[C@H]3O)[C@@H](O)[C@H](O)[C@H]2O)cc1
inactive: Potency [1] | Potency [2] | Potency [3]

CC(C#N)C(C)O[C@@H]1O[C@H](CO)[C@@H](O)[C@H](O)[C@H]1O (stereo not given in full)
inactive: Potency [1] | Potency [2] | Potency [3]

C=C1C(=O)O[C@H]2[C@H]1[C@@H](OC(=O)C(C)CO)C[C@@]1(C)[C@H](O)CCC(=O)[C@H]21 (stereo not given in full)
inactive: Potency [1] | Potency [2] | Potency [3]

CCCCS(=O)(=O)Nc1ncnc(OCCOc2ncc(Br)cn2)c1-c1ccc(Br)cc1
inactive: Potency [1] | Potency [2] | Potency [3]

OCCc1ccc(O[C@@H]2O[C@H](CO)[C@@H](O)[C@H](O)[C@H]2O)c(O)c1
inactive: Potency [1] | Potency [2] | Potency [3]

C[C@@H]1O[C@@H](O[C@@H]2[C@@H](O)[C@@H](O)[C@H](O[C@@H]3[C@@H](O)[C@@H](O[C@]4(CO)O[C@H](CO)[C@@H](O)[C@@H]4OC(=O)/C=C/c4ccc(O)cc4)O[C@H](CO)[C@H]3OC(=O)/C=C/c3ccc(O)cc3)O[C@H]2C)[C@H](O)[C@H](O)[C@H]1O
inactive: Potency [1] | Potency [2] | outcome [3] inactive [at 11.6 µM]

CC(=O)O[C@H]1[C@H](Oc2ccccc2COC(=O)C2(O)C=CCCC2=O)O[C@H](CO)[C@@H](O)[C@@H]1O (stereo not given in full)
inactive: Potency [1] | Potency [2] | Potency [3]

C[C@@H]1O[C@@H](O[C@H]2[C@H](OC(=O)[C@]34CCC(C)(C)C[C@H]3C3=CCC5[C@@]6(C)CC[C@H](O[C@@H]7O[C@H](CO[C@@H]8OC[C@H](O)[C@H](O)[C@H]8O)[C@@H](O)[C@H](O)[C@H]7O)C(C)(C)C6CC[C@@]5(C)[C@]3(C)C[C@H]4O)OC[C@@H](O)[C@@H]2O)[C@H](O)[C@H](O)[C@H]1O[C@@H]1OC[C@H](O)[C@H](O[C@@H]2OC[C@@H](O)[C@H](O)[C@H]2O)[C@H]1O (stereo not given in full)
inactive: outcome [1] inactive [at 9.52 µM] | activity change, negative = inhibition [2] -4.93% [at 9.73 µM] | activity change, negative = inhibition [3] 1.47% [at 11.6 µM]

O=S(=O)(Nc1ccc(C(O)(C(F)(F)F)C(F)(F)F)cc1)c1cccs1
inactive: Potency [1] | Potency [2] | Potency [3]

CC1CCC2C(C)(C)CC(C)(CO)C2(O)C1C(=O)O (stereo not given)
inactive: Potency [1] | Potency [2] | Potency [3]

CN1C(=O)c2ccccc2-n2c(nc3ccccc3c2=O)[C@@]12O[C@H]2c1ccccc1
inactive: Potency [1] | Potency [2] | Potency [3]

COc1c(C)c(OCC=C(C)C)cc2c1C(=O)NC2=O
inactive: Potency [1] | Potency [2] | Potency [3]

O=C1NCc2nc3ccccc3c(=O)n2C1Cc1c[nH]c2ccccc12 (stereo not given)
inactive: Potency [1] | Potency [2] | Potency [3]

C=CCc1ccc(O[C@@H]2O[C@H](CO[C@@H]3O[C@H](CO)[C@@H](O)[C@H](O)[C@H]3O)[C@@H](O)[C@H](O)[C@H]2O)c(O)c1
inactive: Potency [1] | Potency [2] | Potency [3]

C/C=C1/[C@H](O[C@@H]2O[C@H](CO)[C@@H](O)[C@H](O)[C@H]2O)OC=C(C(=O)OC)[C@H]1CC(=O)O[C@@H]1O[C@H](CO)[C@@H](O)[C@H](O)[C@H]1O
inactive: Potency [1] | Potency [2] | Potency [3]

O=C(O)C[C@H]1CCC(=O)[C@@H]1C/C=C\CCOC1OC(CO)C(O)C(O)C1O (stereo not given in full)
inactive: Potency [1] | Potency [2] | Potency [3]

CCC(C)C(N)C1=NC(C(=O)N[C@@H](CC(C)C)C(=O)N[C@H](CCC(=O)O)C(=O)N[C@H](C(=O)N[C@H]2CCCCNC(=O)[C@H](CC(N)=O)NC(=O)[C@@H](CC(=O)O)NC(=O)[C@H](Cc3cnc[nH]3)NC(=O)[C@@H](Cc3ccccc3)NC(=O)[C@H]([C@@H](C)CC)NC(=O)[C@@H](CCCN)NC2=O)[C@@H](C)CC)CS1 (stereo not given in full) (X1-L[dE]IK[dOrn]I[dF]H[dD]N; lactam 4-C)
inactive: Potency [1] | Potency [2] | Potency [3]

O=C(O[C@H]1[C@@H]2C=CO[C@@H](O[C@@H]3O[C@H](CO)[C@@H](O)[C@H](O)[C@H]3O)[C@@H]2[C@@]2(CO)O[C@@H]12)c1ccc(O)cc1
inactive: Potency [1] | Potency [2] | Potency [3]

O=C(O)CCc1cccc(O[C@@H]2O[C@H](CO)[C@@H](O)[C@H](O)[C@H]2O)c1O
inactive: Potency [1] | Potency [2] | Potency [3]

CN1CC[C@@H](NC(=O)Nc2ccc(C#N)cc2)C[C@@H]1c1nc2ccccc2[nH]1
inactive: Potency [1] | Potency [2] | Potency [3]

CC(=O)C1CCC2(C)C3=C(CCC12C)C1(C)CCC(=O)C(C)(C)C1CC3 (stereo not given)
inactive: Potency [1] | Potency [2] | Potency [3]

C=CC1C(O[C@@H]2O[C@H](CO)[C@@H](O)[C@H](O)[C@H]2O)OC=C(C(=O)OC)C1CC(=O)O (stereo not given in full)
inactive: Potency [1] | Potency [2] | Potency [3]
